From PubChem BioAssay (Tox21)
Records with an inconclusive call do not appear. Values without a mark were called inactive. Activity calls are given as the source filed them. The call rests on the fitted dose curve; in most records, active means well fitted activation curve with a large enough effect in the signal ratio in the repeat runs (not every such curve was filed as active); inconclusive means weak or mixed curves; inactive means flat fitted curve, though single readings scatter; the % refers to the signal ratio.

assay: qHTS assay to identify small molecule agonists of the hypoxia (HIF-1) signaling pathway (AID 1224846); settings: HRE-bla ME-180 cells, beta-lactamase ratio, 17 h; series mostly up to 76.8 µM; activation: at the top concentration
Source text: U.S. Tox21 Program National Center for Advancing Translational Sciences [NCATS] NIH Chemical Genomics Center [NCGC] U.S. Environmental Protection Agency [EPA] National Institutes of Environmental Health Sciences [NIEHS] National Toxicology Program [NTP] U.S. Food and Drug Administration [FDA] Tox21 Assay Overview: Hypoxia-inducible factor-1 (HIF-1) is the major hypoxia-regulated transcription factor that controls cellular responses to low oxygen concentration. HIF-1 is composed of two subunits: hypoxia responsive HIF-1-alpha and constitutively expressed HIF-1-beta, which is also known as aryl hydrocarbon receptor nuclear translocator. During hypoxic conditions, HIF-1-alpha heterodimerizes with HIF-1-beta and translocates into the nucleus where the HIF-1 complex binds to the hypoxia-response element (HRE) and activates expression of target genes such as VEGF (vascular endothelial growth factor). The HIF-1 pathway is essential to normal growth and development, and is involved in the pathophysiology of cancer, inflammation, and ischemia. Using a beta-lactamase reporter-gene under control of the hypoxia response element, a cell-based assay [CellSensor(TM) HRE-bla ME-180 from Life Technologies, Carlsbad, CA] was used to measure hypoxia-induced signaling. Tox21 10K library compounds were measured for their ability to induce the reporter gene activity.
Tox21 Assay Protocol Summary: HRE-bla ME-180 cells were dispensed at 2,000 cells per well in 6 uL of assay medium containing 0.5% dialyzed FBS into black wall/clear-bottom 1536-well plates using a Multidrop Combi (Thermo Scientific, Waltham, MA) dispenser. After the assay plates were incubated at 37C and 5% CO2 for 5 hrs, 23 nL of compounds dissolved in DMSO, positive controls or DMSO only was transferred to each well of the assay plate using a Pintool station (Kalypsys, San Diego, CA). The assay plates were incubated at 37C and 5% CO2 for 17 hrs. One uL of LiveBLAzerTM B/G FRET substrate (CCF4-AM) (Life Technologies) was added to each well using a Flying Reagent Dispenser (Aurora Discovery, San Diego, CA).
On the % scale 0 is the no-effect control and ±100 the full control effect.

Structure (SMILES) | activation | outcome
Nc1ccc(Cl)cc1C(=O)c1ccccc1 | 0.031% | –
C=CCOC(N)=O | -0.982% | –
CC(=O)Nc1ccc2c(c1)Cc1ccccc1-2 | 0.0687% | –
CCOc1cc(C(C)(C)C)ccc1C1COC(c2c(F)cccc2F)=N1 (stereo not given) | 5.11% [at 35.5 µM] | –
C1CCC2CCCCC2C1 (stereo not given) | 0.202% | –
CCOP(=S)(OCC)SCS(=O)(=O)CC | -0.854% | –
CC(C)(C)C(O)/C(=C\c1ccc(Cl)cc1Cl)n1cncn1 (stereo not given) | 2% | –
CCOCCOC(C)=O | -1.22% | –
COP(=O)(CCC(=O)NCO)OC | -0.0091% | –
Clc1ccc(-c2ccccc2)cc1 | 0.996% | –
Cn1cc(C2=C(c3cn(C4CCN(Cc5ccccn5)CC4)c4ccccc34)C(=O)NC2=O)c2ccccc21 | -3.67% [at 35.5 µM] | –
BrCC(Br)c1ccccc1 (stereo not given) | 0.119% | –
CC(C)CCCCCOC(=O)c1ccccc1C(=O)OCCCCCC(C)C | 0.305% | –
CC(O)C#N (stereo not given) | -0.716% | –
CCOP(=S)(OCC)OC(Cl)C(Cl)(Cl)Cl (stereo not given) | -0.166% | –
ClCCN1CCOCC1 | -1.47% | –
Oc1c(Cl)c(Cl)cc(Cl)c1Cl | 4.2% | –
CC(C)(C)OO | 0.182% | –
CC(=O)/C=C/c1ccc2c(c1)OCO2 | 2.56% | –
N#Cc1ccccc1Cl | 0.0619% | –

Structure (SMILES) | activation | outcome
CN(C)C1CSSSC1 | -1.79% | –
O=C(Cl)c1ccc(Cl)cc1 | 0.124% | –
C=COCCCl | -0.436% | –
C=CC(=O)N(C)C | 0.717% | –
CC(=O)c1ccc(-c2ccccc2)cc1 | 0.293% | –
CC(Cl)CN(C)C (stereo not given) | -1.87% | –
CCCN(CCC)CCc1c[nH]c2ccccc12 | -0.425% | –
CCCCCCCCCCCCBr | -1.43% | –
O=[N+]([O-])c1ccc(Oc2ccc(C(F)(F)F)cc2[N+](=O)[O-])cc1 | 3.87% | –
CCOP(=S)(OCC)SCS(=O)(=O)C(C)(C)C | -0.567% | –
N#Cc1ccccc1N | -0.41% | –
c1ccc(OCC2CO2)cc1 (stereo not given) | -0.282% | –
CCCCOP(=O)(CCCC)OCCCC | -0.693% | –
Fc1cccc(Cl)c1CCl | 1.57% | –
CC(c1ccc(O)cc1)c1ccc(O)cc1 | – | inactive
COc1ccc(OC)c(C=O)c1 | -0.433% | –
O=C(NC(=O)c1c(F)cccc1F)Nc1cc(Cl)c(OC(F)(F)C(F)F)c(Cl)c1 | 4.74% | –
NNC(=O)c1ccccc1 | -1.25% | –
CC(C)CBr | 0% | –
CN(CCCC(O)c1cccnc1)N=O (stereo not given) | 0.364% | –
